# Measurements reported in PubChem BioAssay AID588726 (The Scripps Research Institute Molecular Screening Center, 2011).
# Out of some 360,000 compounds screened, about 8,200 (2.3%) were called active. Cut-off read from the data, not from the text of the source: active = inhibition above about 27%; inactive = the rest. Only a selection was taken, and actives are over-represented in it overall.
# Target: Fructose-bisphosphate aldolase (Mycobacterium tuberculosis (strain ATCC 25618 / H37Rv)) (UniProt P9WQA3)
# Sequence (P9WQA3 whole entry, looked up): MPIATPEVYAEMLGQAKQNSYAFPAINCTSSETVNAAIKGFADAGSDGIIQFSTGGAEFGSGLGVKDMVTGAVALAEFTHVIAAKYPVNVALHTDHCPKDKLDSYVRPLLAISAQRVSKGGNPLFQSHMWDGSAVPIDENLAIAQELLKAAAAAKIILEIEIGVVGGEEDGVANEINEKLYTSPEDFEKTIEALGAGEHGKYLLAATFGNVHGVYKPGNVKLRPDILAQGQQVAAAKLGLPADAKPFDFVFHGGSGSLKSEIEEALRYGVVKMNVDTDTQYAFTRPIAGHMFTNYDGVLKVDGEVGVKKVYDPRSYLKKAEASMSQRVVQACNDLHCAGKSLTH
# Assay: M. tuberculosis aldolase activity blockers – biochemical, fluorescence, strain H37Rv, primary screen (AID 588726);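 note: 0% = vehicle and 100% = reference inhibitor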
# Conditions: purified M. tuberculosis FBA, fluorescence read-out, at 1 µM, active compounds read high
row,Compound,inhibition
1,Cc1onc(-c2ccc(Cl)cc2)c1-c1ccnn1S(=O)(=O)c1ccc(Cl)cc1,-3.96% (inactive)
2,CCc1ccc(OCC(O)CN2CCN(CCO)CC2)cc1 (centres undefined),-0.21% (inactive)
3,C[C@@H]1C(c2ccc(F)cc2)=NN(c2ccc(Br)cc2)[C@H]1C(=O)N1CCOC1=O,20.3% (inactive)
4,CCCCC(=O)Nc1ccc(C(=O)NCCCn2ccnc2)cc1,-1.64% (inactive)
5,COc1ccccc1CN1CC(C(=O)NCCc2cn[nH]c2)CCC1=O (centres undefined),3.36% (inactive)
6,O=C(CNC(=O)[C@@H]1Cc2ccccc2CN1)NC1CCCCC1,0.53% (inactive)
7,CS(=O)(=O)N(CC(=O)N1CCOCC1)c1ccc2c3c(cccc13)CC2,9.05% (inactive)
8,COC(=O)C1(CCSC)NC(c2ccc(OC)cc2OC)C2C(=O)N(c3cccc(C(C)=O)c3)C(=O)C21 (centres undefined),1.37% (inactive)
9,Cc1ccnc(NC(=O)C2CCN(S(=O)(=O)c3c(C)c(C)cc(C)c3C)CC2)c1,1.99% (inactive)
10,Cc1cc(C(=O)OCC(=O)c2c(N)n(C)c(=O)n(C)c2=O)c(C)o1,0.07% (inactive)
11,Cc1cccc(C(=O)N2CCC(c3nc4ccccc4s3)CC2)c1,-2.02% (inactive)
12,CCCc1cc(=O)oc2c(C)c(OCC(=O)N3CCC(C(=O)O)CC3)ccc12,44.1% (active)
13,Cc1cccc(-n2cc(CN3CCN(C(=O)c4ncn[nH]4)CC3)c(-c3cccc(F)c3)n2)c1,-3.35% (inactive)
14,O=C(Nc1nnc(C2=COCCO2)o1)c1ccc([N+](=O)[O-])s1,-5.53% (inactive)
15,COC(=O)c1cc(N2CCNCC2)nc2ccccc12,12.9% (inactive)
16,c1cnc(N2CCN(c3ccc4ccccc4n3)CC2)nc1,2.95% (inactive)
17,COCc1cc(=O)[nH]c(-c2ccc(C(F)(F)F)cc2)n1,2.51% (inactive)
18,c1ccc2c(-c3nn4nnnc4c4ccccc34)cccc2c1,1.01% (inactive)
19,CN(c1ccc2nc3ccccc3c(=O)n2n1)C1CCCCC1,1.09% (inactive)
20,CC(=O)NC12CC3CC(C1)CC(C(=O)N1CCN(S(=O)(=O)c4cccs4)CC1)(C3)C2,-0.81% (inactive)
21,CC1(Cc2cccc(C#N)c2)C(=O)Nc2ccc(-c3cccc(C(F)(F)F)c3)cc21 (centres undefined),-1.35% (inactive)
22,CCOC(=O)c1cc2c(=O)n3ccccc3nc2n(CC(C)C)c1=NC(=O)c1c(-c2c(F)cccc2Cl)noc1C,13.1% (inactive)
23,Brc1cnc2ccccc2c1N1CCCCC1,51.2% (active)
24,Cc1oc(-c2ccccc2F)nc1CS(=O)(=O)CC(=O)NCCCN(C)C1CCCCC1,-2.64% (inactive)

row,Compound,inhibition
1,OCC[C@H]1C[C@@H](O)[C@H](O)[C@]2(OCCCc3ccccc32)O1,2.25% (inactive)
2,C/C(=N/OC(=O)c1ccc(Br)cc1)c1ccc(C)cc1,1.15% (inactive)
3,CCOC(=O)c1c(-c2ccccc2)oc2ccc(OCC(N)=O)cc12,72.7% (active)
4,CC/C(=N\NC(=O)c1c(C)nc2ccccn12)c1ccc(Cl)cc1,1.77% (inactive)
5,C[C@@H]1CN([C@@H](C)CO)C(=O)CCCn2cc(nn2)CO[C@H]1CN(C)S(=O)(=O)c1ccc(-n2cccn2)cc1,-4.05% (inactive)
6,Cc1cc(NC(C)C)n2c(nc3ccccc32)c1C#N,41.7% (active)
7,COC(=O)C1=CO[C@@H](O[C@@H]2O[C@H](CO)[C@@H](O)[C@H](O)[C@H]2O)C2C1C[C@H](O)[C@@H]2C (some centres undefined),-0.2% (inactive)
8,Cc1nc2ccccc2c(C(=O)O)c1-c1ccccn1,-2.32% (inactive)
9,COc1ccccc1NC(=O)COC(=O)CNC(=O)C1CCCCC1,2.67% (inactive)
10,COc1cccc(CN2CCN(Cc3ccc4cccc(F)c4n3)CC2CCO)c1 (centres undefined),2.17% (inactive)
11,CN(C(=O)CSc1nnc(-c2c[nH]c3ccccc23)o1)C1CCS(=O)(=O)C1 (centres undefined),0.37% (inactive)
12,COC(=O)c1ccc(CN2CCC(CO)(Cc3ccc(OC)cc3)CC2)cc1,8.41% (inactive)
13,Cc1cc(N=Nc2ccc3ccccc3c2)ccc1O,-3.13% (inactive)
14,CCOc1ccc(-c2nnc(-c3ccco3)o2)cc1,54% (active)
15,COc1ccc(/C=C/C(=O)NC(=S)NN2CCCCC2c2cccnc2)cc1 (centres undefined),1.24% (inactive)
16,O=C(NCCc1ccccc1)C(=O)NCC1OCCN1S(=O)(=O)c1cccs1 (centres undefined),0.89% (inactive)
17,O=C(C1CCCO1)N1CCC(c2nc3ccccc3[nH]2)CC1 (centres undefined),-0.87% (inactive)
18,CCCN(C(=O)COC(=O)CNS(=O)(=O)c1ccc(NC(C)=O)cc1)C1CCS(=O)(=O)C1 (centres undefined),1.9% (inactive)
19,O=c1cc(CN2CCCCCCC2)c2c(ccc3ccccc32)o1,17% (inactive)
20,Cc1ccccc1C(=O)N1CCC(C(=O)Nc2ccc(S(=O)(=O)N(C)C(C)C)cc2)CC1,1.27% (inactive)
21,CCC1CCCCN1CCNC(=O)c1[nH]c(C)c(C(C)=O)c1C (centres undefined),-2.24% (inactive)
22,CC(C)=NN1C(=O)c2ccccc2NC1(C)C,36.7% (active)
23,Cc1cc(OCC(=O)NCC(O)c2ccccc2)c2c(C)c(C)c(=O)oc2c1 (centres undefined),66.1% (active)
24,COc1ccc(-c2ccc(C(=O)NC(C)C)c3occc23)c(C)c1,69.8% (active)

row,Compound,inhibition
1,Cc1ccc(S(=O)(=O)Nc2nc(N)n(-c3ccccc3)n2)cc1,-1.75% (inactive)
2,Clc1ccc(C=NC23CN4CN(CN(C4)C2)C3)cc1,1.62% (inactive)
3,COc1ccc2c(c1)c1ncn(Cc3ccccn3)c(=O)c1n2C,159% (active)
4,O=C(NC1CC1)C(Cc1ccccc1)NS(=O)(=O)c1ccccc1F (centres undefined),2.61% (inactive)
5,CCCc1cc(=O)oc2c(C)c(OCC(=O)Nc3ccccn3)ccc12,14.2% (inactive)
6,COC(=O)c1cc(C(=O)NC(C)C2CC3CCC2C3)cc([N+](=O)[O-])c1 (centres undefined),6.2% (inactive)
7,Cc1nc2ccc(C(=O)N3CCSCC3)cc2s1,-8.83% (inactive)
8,O=C(Nc1ccccc1C(=O)O)c1ccc(N2C(=O)C3CC=CCC3C2=O)cc1 (centres undefined),-1.48% (inactive)
9,O=C(Nc1cccc2ccccc12)NC1CC1,9.02% (inactive)
10,CNC(=O)c1nnn(-c2ccccc2)c1C(=O)NC,3.79% (inactive)
11,O=C(Nc1c(-c2ccccc2)nc2c(Br)cc(Br)cn12)c1ccco1,1.02% (inactive)
12,Cc1cc(Cl)c2oc(C(=O)N(C)C(C)c3ccccn3)c(C)c2c1 (centres undefined),5.49% (inactive)
13,CC(C)(C)OC(=O)NC(Cc1ccccc1)C(=O)NC(CSC1CCCCO1)C(=O)NN (centres undefined),-0.07% (inactive)
14,O=C(c1ccc(Cl)cc1)n1cnc2ccccc21,5.13% (inactive)
15,CSCC[C@H](NC(=O)N1CCn2c1nc1ccccc12)C(=O)NC1CCCCC1,-1.03% (inactive)
16,O=C1N=C(N2CCOCC2)CS1,-1.54% (inactive)
17,COc1cc(Cn2c3ccc(NC(=O)CC(C)c4ccccc4)cc3c(=O)n2C)ccc1F (centres undefined),146% (active)
18,Cc1nccn1-c1ccc(NC(=O)[C@H]2O[C@@H](n3cnc4c(N)ncnc43)[C@H](O)[C@@H]2O)cc1,0.84% (inactive)
19,O=C(Nc1ccc(Cl)cn1)c1ccccc1-c1ccccc1,-2.1% (inactive)
20,O=C(Nc1ccc(N2CCN(C(=O)c3ccccc3)CC2)c(Cl)c1)c1cccnc1,-4.3% (inactive)
21,Cn1c(SCC(=O)Nc2ccc(Br)cc2F)nnc1-c1ccco1,1.98% (inactive)
22,CCc1ccccc1N1C(=O)C2C3CC(=O)C(c4ccccc43)C2C1=O (centres undefined),1.36% (inactive)
23,Nc1ccc2c(c1)C(O)c1ccc(Cl)cc1-2 (centres undefined),0.95% (inactive)
24,COc1ccc(CCNC(=O)COc2cc(C)cc3oc(=O)c(C)c(C)c23)cc1OC,2.14% (inactive)

row,Compound,inhibition
1,Nc1ccc(C(=O)OCC(=O)NC2CCS(=O)(=O)C2)cc1[N+](=O)[O-] (centres undefined),-2.41% (inactive)
2,COCCCNC(=O)c1ccc(-c2c(C)noc2C)c2ccoc12,1.17% (inactive)
3,COc1ccc(C2CC(c3cccs3)=NN2c2ccc(F)cc2)cc1OC (centres undefined),27.2% (active)
4,O=C(O)CC(Cn1cnnn1)c1ccccc1 (centres undefined),3.12% (inactive)
5,COC[C@@H]1NS(=O)(=O)c2ccc(Br)cc2O[C@H]1c1ccccc1,-2.58% (inactive)
6,CCOC(=O)CN(C(=O)COc1nc(C)cc(C)c1C#N)c1ccc(Cl)cc1,0.17% (inactive)
7,CCOC(=O)C1CCCN(C(=O)CSc2nnc3nc(C)cc(C)n23)C1 (centres undefined),7.69% (inactive)
8,Cc1c(OC(C)C(=O)NCC2CCC(C(=O)O)CC2)ccc2c1oc(=O)c1ccccc12 (centres undefined),11.2% (inactive)
9,O=c1[nH]cnc(O)c1C(c1ccc(F)cc1)c1c(O)nc[nH]c1=O,1.39% (inactive)
10,O=C1/C(=C/c2coc3ccc(O)cc3c2=O)SC(=S)N1c1ccccc1,-0.97% (inactive)
11,C=CCn1c(CCNC(=O)c2cccs2)n[nH]c1=S,0.26% (inactive)
12,O=C(Cc1cccs1)NCc1cccc(C(F)(F)F)c1,2.86% (inactive)
13,O=C(CSc1nnc(-c2ccncc2)o1)NCc1ccc(Cl)cc1,-1.06% (inactive)
14,CC(C)(C)NC(=O)COc1ccc(CNc2ccc3[nH]c(=O)[nH]c3c2)cc1,64.6% (active)
15,COc1ccc2[nH]c3c(c2c1)CCN[C@H]3C,0.12% (inactive)
16,CS(=O)(=O)N(Cc1ccccc1Cl)c1ccc(C(=O)NCc2cccnc2)cc1,-3.74% (inactive)
17,Cc1ccc(Cc2c(-c3ccc(C)cc3)nc3c4ccccc4ccn23)cc1,4.37% (inactive)
18,Cc1ccc(-c2nc(C#N)c(NCCCn3ccnc3)o2)cc1,71.6% (active)
19,Cc1ccn2c(c1)nc(=O)c1cc(S(=O)(=O)N3CCC(C)CC3)ccc12,29.3% (active)
20,CN1C(=O)/C(=C\c2cc(Br)cs2)c2ccccc21,0.16% (inactive)
21,CN(C(=O)COC(=O)c1cc(-c2ccco2)nc2ccccc12)C1CCS(=O)(=O)C1 (centres undefined),4.55% (inactive)
22,COc1ccccc1-c1oc2ccccc2c1C#CCCCCO,30.8% (active)
